Several values for one entry are separate records, joined by “and”; a condition that tells them apart may be missing. Equal entries are not always repeated. In all, about 350,000 compounds went through this assay and about 1,200 (0.34%) were called active. Where a call stands in place of a potency, no number is given. Inconclusive results (about 3%) are left out. Calls come from the whole dose curve; as a rule, active = well fitted inhibition curve with a large enough effect; inconclusive = small, poorly fitted or top-dose-only effect; inactive = no such curve, though single readings can be large or run the other way. Only a selection was taken, and actives are over-represented in it overall. More than one record can exist for a structure, and the calls need not agree. Positions of bridges follow the written chain, without caps; N, C: chain ends. Non-standard residues stand in square brackets, D forms with d. Residues, ends and D or L forms follow the SMILES beside them. *: point of attachment. X1 = CC[C@H](C)CCCCC(=O)*; Dab = NCC[C@H](N)C(=O)O
Potency is the fitted concentration of half-maximal effect.

Chain of DNA repair nuclease/redox regulator APEX1 (Homo sapiens) (P27695 whole entry, looked up): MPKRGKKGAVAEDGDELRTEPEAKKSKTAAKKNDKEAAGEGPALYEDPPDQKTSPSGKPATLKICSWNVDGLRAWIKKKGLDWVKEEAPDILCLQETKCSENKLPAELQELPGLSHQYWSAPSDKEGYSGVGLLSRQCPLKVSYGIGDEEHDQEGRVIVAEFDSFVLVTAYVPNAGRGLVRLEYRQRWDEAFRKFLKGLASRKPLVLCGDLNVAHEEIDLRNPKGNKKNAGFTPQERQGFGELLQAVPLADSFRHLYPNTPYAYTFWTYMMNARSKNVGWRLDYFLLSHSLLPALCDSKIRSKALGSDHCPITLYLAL

The assay has as its target DNA repair nuclease/redox regulator APEX1 (Homo sapiens) (UniProt P27695). The experiment in a line: qHTS Assay for Inhibitors of the Human Apurinic/apyrimidinic Endonuclease 1 (APE1). Note: nearly all actives have a fitted effect of over 55% in size. To be noted: recombinant APE1, TAMRA/BHQ-2 abasic DNA cleavage fluorescence; activity change, negative = inhibition: at 65.8 µM (top of the series). Summed up:
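Activity was derived from the fluorescence gain between first and third kinetic reads (60 s intervals, ex 525/em 598 nm) after 50 nM THF-abasic TAMRA/BHQ-2 duplex was added to 0.75 nM APE1 preincubated 15 min with compound.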
(In general: Quantitative high-throughput screening tests each substance at several concentrations.)
For the compound `C=C/C1=C/Cc2ccccc2[C@H](C[N+](=O)[O-])C(C(=O)OC)(C(=O)OC)C1`, the Potency entry is “inactive”.

As for `C=CC(C1=CC(=O)C=CC1=O)c1ccc(O)cc1` (configuration not stated), the Potency result is “inactive”. Consider `COc1ccc(Oc2ncc3nc(-c4ccc(F)cc4)c(=O)n(C)c3n2)cc1`, for which the Potency entry is “inactive”.

On to `O=C1c2cccc3cccc(c23)C(=O)N1CCCCCc1n[nH]c(=S)o1`, for which the Potency result was “inactive”. `COc1ccc2c3c1OC1CC(O)C=C[C@@]31CCN(C)C2` (some centres not stated): the Potency result is “inactive”. Turning to `CCCCS(=O)(=O)N1C2=NC(C(=O)OC)=C(C(=O)OC)[C@@H]3N(Cc4ccccc4)c4ccccc4[C@]23C[C@H]1C(=O)OC`, the activity change, negative = inhibition is -4.13% [at 12.4 µM] (inactive). In the case of `CC(Oc1ccccc1)C(=O)N[C@@H]1C(=O)N2[C@@H]1SC(C)(C)[C@@H]2C(=O)O` (some centres not stated), the Potency result was “inactive”. Same read-out and setting: the same measure for `NC(=O)CCN1CCN(S(=O)(=O)/C=C/c2ccccc2)CC1`: “inactive”; for `O=C(CCS(=O)(=O)c1ccc(Br)cc1)NCCc1ccc(Cl)cc1`: “inactive”; for `CCOC(=O)C(Cc1ccccc1)NC(=O)CCC(=O)c1ccc(OC)cc1` (configuration not stated): “inactive”. With `CO/N=C(\C(=O)N[C@@H]1C(=O)N2C(C(=O)O)=C(COC(C)=O)CS[C@H]12)c1csc(N)n1` (stereo in doubt), the Potency entry was “inactive and 10 µM (active) and 10.6 µM (active)”. In the case of `Cc1nnc(SCC2=C(C(=O)O)N3C(=O)C(NC(=O)Cn4nc(C)c(Cl)c4C)C3SC2)s1` (configuration not stated), the Potency entry is “inactive”. Regarding `COC(=O)[C@@H]1C[C@@]2(O)[C@H](O)[C@H](O)[C@H](O)C[C@H]2N1CC1CCCCC1`, the Potency result was “inactive”. The same measure, in the same setting: the result for `CC(C)(C)OC(=O)C1=C(CO)CS[C@@H]2[C@H](NC(=O)Cc3ccccc3)C(=O)N12` reads “inactive”. On to `C=Cc1ccc(C(=O)N2CCCC(CCC(=O)N3CCN(c4ccccn4)CC3)C2)cc1` (configuration not stated), for which the Potency is 0.67 µM (active). Same read-out and setting: the same measure for `COc1cccc(Cn2c(=O)cnc3cncnc32)c1`: “inactive”; for `COc1ccccc1CNc1ccnc(-c2c(C)noc2C)n1`: “inactive”.

With `Cc1ccc(C(=O)NNC(=O)c2ccc3c(c2)OCCO3)cc1`, the Potency entry is “inactive”. With `CCC(C)[C@@H](N)C(=O)O` (some centres not stated), the Potency entry is “inactive”. In the case of `C/C(CCN1CCCCc2nc(C)c(C)cc21)=N\O[C@@H](C)c1cn([C@@H]2COC[C@@H]2O)nn1`, the activity change, negative = inhibition is 11.9% [at 12.4 µM] (inactive). Consider `OC(CCl)CCl`, for which the Potency result is “inactive”.

For `C=CCOC(=O)COCCC(C)C`, the Potency result is “inactive”. As for `COc1ccc(C2=Nn3c(nnc3-c3ccccc3F)SC2)cc1OC`, the Potency result was “inactive”.

Regarding `COc1ccccc1N1CCN(CC(=O)NC(=O)NCc2ccco2)CC1`, the Potency result was “inactive”.

As for `Nc1ncnc2c1ncn2C1CC(O)C(CO)O1` (configuration not stated), the Potency result was “inactive”. On to `O=C(CN1CCN(S(=O)(=O)/C=C/c2ccccc2)CC1)NC(=O)NCc1ccco1`, for which the Potency was 22.4 µM (active).

In the case of `C/C=C/C1=C(C(=O)O)N2C(=O)[C@@H](NC(=O)[C@H](N)c3ccc(O)cc3)[C@H]2SC1`, the Potency result was “inactive”. On to `CCCCC/C=C/C=C/C=O`, for which the Potency entry is “inactive”. Still for that read-out and setting: the result for `CN1CCN2c3ccccc3Cc3ccccc3[C@@H]2C1` reads “inactive”; that for `COc1cccc([C@@H]2Oc3ccc(Br)cc3C(=O)[C@H]2OC(=O)NCCc2ccc(OC)c(OC)c2)c1`, “inactive”.

`O=C(c1ccncc1)N1CCC2(CCCN(C(c3ccccc3)c3ccccc3)C2)CC1`: the Potency entry was “inactive”. The same measure, in the same setting: the same measure for `OC[C@H]1O[C@@H](n2cnc3c(NC4CCCC4)ncnc32)[C@H](O)[C@H]1O`: “inactive”. Regarding `Cc1ccc(C(=O)O)cc1-c1ccc(/C=C2\SC(=O)N(CC(=O)Nc3ccc4c(c3)OCO4)C2=O)o1`, the Potency is 7.52 µM (active). For the compound `O=C(CN1C(=O)c2cccc3cccc(c23)C1=O)N1CCCCC1`, the Potency entry was “inactive”. In the case of `Cc1sc2nc(CSCC(=O)NC3CCCCC3)[nH]c(=O)c2c1C`, the Potency entry is “inactive”. Regarding `Cc1cc2nc3c(=O)[nH]c(=O)nc-3n(C[C@H](O)[C@H](O)[C@H](O)CO)c2cc1C`, the Potency entry is “inactive”.

Regarding `C[C@H]1Cc2c(COc3ccccc3)nc3c(c2CO1)CN(C(=O)Nc1cccc(C#N)c1)CC3`, the activity change, negative = inhibition is -2.12% [at 12.4 µM] (inactive). On to `CC(C)[C@@H](OCc1ccccc1)[C@H](C)/C=N\OC[C@@H](C)[C@H](OCc1ccccc1)C(C)C`, for which the activity change, negative = inhibition was -2.11% [at 12.4 µM] (inactive). Turning to `Cc1ccc(C(=O)NNc2ncnc3ccccc23)cc1`, the Potency result was “inactive”. Turning to `O=C(c1cc(C(F)(F)F)cc(C(F)(F)F)c1)N1CCC2(CCCN(c3ccccn3)C2)CC1`, the Potency entry is “inactive”. `C=CCNc1oc(-c2cccnc2)nc1C#N`: the Potency entry is “inactive”.

For `Cc1ccc(-c2nc(SCC(=O)Nc3ccccc3OC(F)F)c3c(C)c(C(=O)O)sc3n2)cc1`, the Potency is 39.8 µM (active). As for `CC[C@H](C)[C@H](NC(=O)[C@H](Cc1ccc(O)cc1)NC(=O)[C@@H](NC(=O)[C@H](CCCN=C(N)N)NC(=O)[C@@H](N)CC(=O)O)C(C)C)C(=O)N[C@@H](Cc1cnc[nH]1)C(=O)N1CCC[C@H]1C(=O)N[C@@H](Cc1ccccc1)C(=O)O`, the Potency result was “inactive”. For `O=C1C(c2[nH]c3ccccc3c2O)=Nc2ccccc21`, the Potency is 7.94 µM (active) and 3.98 µM (active). Regarding `O=C(CCC1CCCN(C(=O)Cc2ccc(F)cc2)C1)N1CCN(c2ccccn2)CC1` (configuration not stated), the Potency result was “inactive”. `COC(=O)CC1c2ccccc2C(Cc2ccc(OC)cc2)=C(C)N1C(=O)OC` (configuration not stated): the activity change, negative = inhibition is -8.37% [at 12.4 µM] (inactive).

Turning to `Oc1ccc(O)c2c(O)cccc12`, the Potency was 1.78 µM (active).

On to `O=C(CSc1nnc(-c2cccc([S+](=O)([O-])N3CCCC3)c2)n1-c1ccccc1)Nc1cccc(C(F)(F)F)c1`, for which the Potency result is “inactive”. As to `CC1(OC(=O)c2ccc(Cl)nc2)C(=O)Cc2cc(-c3ccsc3)ncc2C1=O` (configuration not stated), the activity change, negative = inhibition was -0.549% [at 12.4 µM] (inactive). Turning to `CO[C@H]1C=CO[C@@]2(C)Oc3c(C)c(O)c4c(O)c(c(/C=N/N5CCN(C)CC5)c(O)c4c3C2=O)NC(=O)/C(C)=C\C=C[C@H](C)[C@H](O)[C@@H](C)[C@@H](O)[C@@H](C)[C@H](OC(C)=O)[C@@H]1C`, the Potency result is “inactive”. As for `Cn1cccc1C(=O)N1CCC2(CC1)CN(c1cccc(-c3ccccc3)c1)C2`, the Potency entry was “inactive”. In the case of `COCCNC(=O)Nc1ccc2nc(-c3ccco3)c(-c3ccco3)nc2c1`, the Potency was 6.31 µM (active). Consider `Cc1csc(-c2coc3cc(O[C@@H]4O[C@H](CO)[C@@H](O)[C@@H](O)[C@H]4O)ccc3c2=O)n1`, for which the Potency entry is “inactive”. On to `CC[C@H](C)CCCCC(=O)N[C@@H](CCN)C(=O)N[C@H](C(=O)N[C@@H](CCN)C(=O)N[C@H]1CCNC(=O)[C@@H]([C@H](C)O)NC(=O)[C@H](CCN)NC(=O)[C@H](CCN)NC(=O)[C@H](CC(C)C)NC(=O)[C@@H](CC(C)C)NC(=O)[C@H](CCN)NC1=O)[C@@H](C)O` (X1-[Dab]T[Dab][Dab][Dab][dL]L[Dab][Dab][dT]; lactam 4-C), for which the Potency result is “inactive”. With `O=C1N[C@H](Cc2c[nH]c3ccccc23)COC(=O)[C@H](Cc2ccc(F)cc2)C/C=C\C[C@H]1CC(=O)N(CCO)Cc1ccccc1`, the Potency was 21.2 µM (active). For `COc1ccc(CCCOC(Cn2ccnc2)c2ccc(OC)cc2)cc1` (configuration not stated), the Potency entry was “inactive”. As for `N#Cc1ccc(CN2CCCC3(CCN(C(=O)c4ccco4)CC3)C2)cc1`, the Potency result was “inactive”. In the case of `COC(=O)C1(C)C=CCN1C(=O)c1ccccc1` (configuration not stated), the Potency result was “inactive”. Turning to `C=CC1=C2C=C(C3CC3)N(CC(C)C)C=C2C(=O)C(C)(OC(=O)c2ccco2)C1=O` (configuration not stated), the activity change, negative = inhibition is -5.75% [at 12.4 µM] (inactive). As to `O=C(c1csnn1)N1CCC[C@@]2(CCN(c3cccc(-c4ccccc4)c3)C2)C1`, the Potency result was “inactive”. As to `Cn1cc(-c2nc3cnc(N4CCNCC4)nc3n(CCc3ccccc3)c2=O)c2ccccc21`, the Potency entry is “inactive”. As to `COc1ccc(OC)c(NC(=O)N[C@H](Cc2ccccc2)C(=O)NN)c1`, the Potency result was “inactive”. Still for that read-out and setting: the same measure for `O=C(Cl)c1ccc([N+](=O)[O-])cc1`: “inactive”; for `Cc1ccc(N=C2NC(=O)/C(=C/C=C/c3ccco3)S2)cc1C`: 28.2 µM (active); for `CCOc1ccc(OCC)c(NC(=O)CCS(=O)(=O)c2ccc(C)cc2)c1`: “inactive”. On the same count and under the same terms, the same measure for `CC(C)CO`: “inactive”; for `O=C(CCC1CCCN(C(=O)c2ccc(F)c(F)c2)C1)N1CCN(c2ccccn2)CC1` (configuration not stated): “inactive”. With `COc1ccccc1CNc1ncnc2ccc(-c3c(C)noc3C)cc12`, the Potency result is “inactive”. On to `C[C@@H]1O[C@@H](O[C@@H]2[C@@H](O)[C@H](OCCc3ccc(O)c(O)c3)O[C@H](CO[C@@H]3O[C@H](CO)[C@@H](O)[C@H](O)[C@H]3O)[C@H]2OC(=O)/C=C/c2ccc(O)c(O)c2)[C@H](O)[C@H](O)[C@H]1O`, for which the Potency entry was “inactive”. On to `COC(=O)C1(C)C=CC2(CCCCC2)N1C(C)=O` (configuration not stated), for which the Potency result was “inactive”. As for `CCNc1ccc(C(=O)OCC(=O)N2c3ccccc3NC(=O)C2(C)C)cc1[N+](=O)[O-]`, the Potency result is “inactive”. As to `Cc1cc(C(=O)OCC(=O)N2c3ccccc3NC(=O)C2(C)C)c(C)n1-c1ccccc1`, the Potency entry was “inactive”. With `CCOC(=O)c1sc2nc(CSCC(=O)OCc3ccc(C(=O)OC)o3)[nH]c(=O)c2c1C`, the Potency entry is “inactive”. Consider `OCCC(O)CO` (configuration not stated), for which the Potency entry is “inactive”. Regarding `Cc1ccc(CNc2ccc(N3CCN(C(=O)OC(C)(C)C)CC3)cc2)cc1`, the Potency entry was “inactive”.

Turning to `Cc1cc(C)cc(C(=O)NC2C(=O)N3C(C(=O)O)=C(CSc4nnc(C)s4)CSC23)c1` (configuration not stated), the Potency result is “inactive”. Still for that read-out and setting: the same measure for `C[C@H]1CCC[C@@]2(C)CCCC[C@]12O`: “inactive”.
